Test results as given in the supplement of paper PMC10849652.
The full data set covers some 7,900 targets. This sample favours those with a hit. About 0.6% of all pairs of compound and target were hits. Values without a mark were called inactive.

Columns and labels:
Experiment in all cases: log2 fold change, soluble protein after heating vs DMSO (PISA); higher = thermal stabilisation; K562 cells, 10 uM, 30 min; active = over 0.2 and 3.5 SD of the protein, either way, in both replicates (recomputed)
[1] = compound: CC1=C(C=C(C=C1)NC(=O)C2=CC(=CC=C2)C(C)(C)C#N)NC3=CC4=C(C=C3)N=CN(C4=O)C
Summary of the method: (§1)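 K562 cells at 2×10^6 cells/mL were exposed to 10 μM compound for 30 min, then aliquots were heated for 3 min across 48°C-58°C, pooled, and extracted in PBS containing 0.5% NP-40 at 4°C. The supernatant after 21,000xg for 90 min was taken as soluble protein and measured by TMTpro 16plex LC-MS/MS with channel sums equalised. Thermal stability is reported relative to control samples, with values from duplicates. Fold changes are given on a log2 scale.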

[2] = compound: CC1=C(C=C(C=C1)NC(=O)C2=CC(=CC=C2)N(C)C)NC(=O)C3=CC=C(C=C3)O
Summary of the method: as §1

[3] = compound: CC1=CC=C(C=C1)SC2=C3C=C(SC3=CN=C2)C(=O)N
Summary of the method: as §1

[4] = compound: CC1=NC(=CC=C1)C2=C(N=C(N2)C(C)(C)C)C3=CC4=NC=CN=C4C=C3
Summary of the method: as §1

Nexturastat A = compound: CCCCN(Cc1ccc(C(=O)NO)cc1)C(=O)Nc1ccccc1 [Nexturastat A]
Summary of the method: as §1

vemurafenib = compound: CCCS(=O)(=O)Nc1ccc(F)c(C(=O)c2c[nH]c3ncc(-c4ccc(Cl)cc4)cc23)c1F [vemurafenib]
Summary of the method: as §1

[5] = compound: CCCS(=O)(=O)Nc1ccc(F)c(C(=O)c2c[nH]c3ncc(Cl)cc23)c1F
Summary of the method: as §1

[6] = compound: CCCc1cc(C)[nH]c(=O)c1CNC(=O)c1cc(-c2ccnc(N3CCN(C)CC3)c2)cc2c1cnn2C(C)C
Summary of the method: as §1

givinostat = compound: CCN(CC)Cc1ccc2cc(COC(=O)Nc3ccc(C(=O)NO)cc3)ccc2c1 [givinostat]
Summary of the method: as §1

barasertib = compound: CCN(CCCOc1ccc2c(Nc3cc(CC(=O)Nc4cccc(F)c4)[nH]n3)ncnc2c1)CCOP(=O)(O)O [barasertib]
Summary of the method: as §1

[7] = compound: CC[C@@H]1C(=O)N(C)c2cnc(Nc3ccc(C(=O)NC4CCN(C)CC4)cc3OC)nc2N1C1CCCC1
Summary of the method: as §1

volasertib = compound: CC[C@@H]1C(=O)N(C)c2cnc(Nc3ccc(C(=O)N[C@H]4CC[C@H](N5CCN(CC6CC6)CC5)CC4)cc3OC)nc2N1C(C)C [volasertib]
Summary of the method: as §1

[8] = compound: CC[C@H](C)N1C=C(C2=C(C=C(C=C21)C3=CN=C(C=C3)N4CCNCC4)C(=O)NCC5=C(C=C(NC5=O)C)C)C
Summary of the method: as §1

epoxomicin = compound: CC[C@H](C)[C@@H](C(=O)N[C@@H]([C@@H](C)O)C(=O)N[C@@H](CC(C)C)C(=O)[C@]1(CO1)C)NC(=O)[C@H]([C@@H](C)CC)N(C)C(=O)C [epoxomicin]
Summary of the method: as §1

[9] = compound: CCn1c(C(=O)N(C2CC2)C2CC2)cc2c3c(ncn3C)c(Nc3cc(C)n(C)n3)nc21
Summary of the method: as §1

[10] = compound: CCn1cc(-c2ccnc3[nH]c(-c4cccc(CN(C)C)c4)cc23)c(-c2ccc(NC(=O)N(C)C)cc2)n1
Summary of the method: as §1

[11] = compound: CN(C)CC(=O)Nc1ccc2[nH]c(=O)c3ccccc3c2c1
Summary of the method: as §1

rosiglitazone = compound: CN(CCOC1=CC=C(C=C1)C[C@H]2C(=O)NC(=O)S2)C3=CC=CC=N3 (racemic) [rosiglitazone]
Summary of the method: as §1

[12] = compound: CN1C2=C(C3=C1C(=O)N(N=C3)CC4=CC(=CC=C4)N)SC(=C2)S(=O)C
Summary of the method: as §1

[13] = compound: CN1CCC(CNc2ccc3ncc(-c4cccc(OC(F)(F)F)c4)n3n2)CC1
Summary of the method: as §1

Chain of UniProt Q9Y244 (Q9Y244 whole entry, looked up): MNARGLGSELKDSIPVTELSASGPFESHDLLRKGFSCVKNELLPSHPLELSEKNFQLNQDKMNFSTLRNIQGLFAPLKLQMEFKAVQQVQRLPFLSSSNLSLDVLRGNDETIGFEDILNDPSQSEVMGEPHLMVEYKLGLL
Chain of UniProt Q9P2B2 (Q9P2B2 whole entry, looked up): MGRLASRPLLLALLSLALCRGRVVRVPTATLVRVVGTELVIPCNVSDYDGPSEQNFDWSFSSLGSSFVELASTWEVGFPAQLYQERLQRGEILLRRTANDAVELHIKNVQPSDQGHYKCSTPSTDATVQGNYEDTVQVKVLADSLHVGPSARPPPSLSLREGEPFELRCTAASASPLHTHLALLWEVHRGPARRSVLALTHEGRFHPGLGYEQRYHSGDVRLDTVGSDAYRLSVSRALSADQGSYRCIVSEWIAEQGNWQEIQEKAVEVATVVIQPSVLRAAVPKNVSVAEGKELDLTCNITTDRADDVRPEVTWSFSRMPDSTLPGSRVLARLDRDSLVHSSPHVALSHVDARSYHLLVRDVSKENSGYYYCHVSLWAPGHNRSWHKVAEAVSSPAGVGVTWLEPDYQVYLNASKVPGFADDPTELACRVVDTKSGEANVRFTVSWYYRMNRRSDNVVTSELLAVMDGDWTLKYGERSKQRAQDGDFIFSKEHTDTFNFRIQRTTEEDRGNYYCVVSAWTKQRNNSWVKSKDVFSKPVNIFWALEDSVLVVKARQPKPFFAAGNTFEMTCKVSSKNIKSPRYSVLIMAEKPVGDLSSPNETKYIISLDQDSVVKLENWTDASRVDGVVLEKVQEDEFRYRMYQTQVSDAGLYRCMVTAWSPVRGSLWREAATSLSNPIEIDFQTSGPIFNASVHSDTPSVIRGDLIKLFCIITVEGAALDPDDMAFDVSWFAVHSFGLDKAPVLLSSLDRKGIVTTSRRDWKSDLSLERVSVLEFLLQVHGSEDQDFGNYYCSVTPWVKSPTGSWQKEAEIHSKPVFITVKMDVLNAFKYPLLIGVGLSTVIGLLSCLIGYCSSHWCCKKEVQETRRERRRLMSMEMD
Chain of UniProt P51665 (P51665 whole entry, looked up): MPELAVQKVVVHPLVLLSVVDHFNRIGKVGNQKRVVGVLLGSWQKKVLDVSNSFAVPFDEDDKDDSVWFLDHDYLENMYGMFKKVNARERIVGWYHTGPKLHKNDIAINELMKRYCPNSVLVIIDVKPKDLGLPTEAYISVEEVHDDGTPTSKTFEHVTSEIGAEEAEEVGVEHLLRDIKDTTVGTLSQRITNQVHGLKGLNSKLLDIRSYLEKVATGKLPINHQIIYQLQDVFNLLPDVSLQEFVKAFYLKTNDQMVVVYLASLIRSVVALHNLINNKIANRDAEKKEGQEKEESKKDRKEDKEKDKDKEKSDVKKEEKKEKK
Chain of UniProt P50336 (P50336 whole entry, looked up): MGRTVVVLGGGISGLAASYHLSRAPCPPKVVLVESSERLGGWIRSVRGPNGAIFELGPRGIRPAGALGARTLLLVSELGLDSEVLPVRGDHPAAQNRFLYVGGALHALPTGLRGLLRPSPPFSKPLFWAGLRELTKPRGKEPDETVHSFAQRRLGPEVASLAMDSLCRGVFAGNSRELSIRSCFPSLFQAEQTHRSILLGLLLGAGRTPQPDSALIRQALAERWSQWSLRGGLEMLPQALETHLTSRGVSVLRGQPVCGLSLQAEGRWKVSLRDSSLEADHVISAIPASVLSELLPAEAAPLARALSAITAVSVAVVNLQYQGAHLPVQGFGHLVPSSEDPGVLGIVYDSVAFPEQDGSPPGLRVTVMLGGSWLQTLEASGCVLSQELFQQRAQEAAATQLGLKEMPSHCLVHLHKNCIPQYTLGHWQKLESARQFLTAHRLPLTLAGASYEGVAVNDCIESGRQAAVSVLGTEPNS
Chain of UniProt Q8IZL8 (Q8IZL8 whole entry, looked up): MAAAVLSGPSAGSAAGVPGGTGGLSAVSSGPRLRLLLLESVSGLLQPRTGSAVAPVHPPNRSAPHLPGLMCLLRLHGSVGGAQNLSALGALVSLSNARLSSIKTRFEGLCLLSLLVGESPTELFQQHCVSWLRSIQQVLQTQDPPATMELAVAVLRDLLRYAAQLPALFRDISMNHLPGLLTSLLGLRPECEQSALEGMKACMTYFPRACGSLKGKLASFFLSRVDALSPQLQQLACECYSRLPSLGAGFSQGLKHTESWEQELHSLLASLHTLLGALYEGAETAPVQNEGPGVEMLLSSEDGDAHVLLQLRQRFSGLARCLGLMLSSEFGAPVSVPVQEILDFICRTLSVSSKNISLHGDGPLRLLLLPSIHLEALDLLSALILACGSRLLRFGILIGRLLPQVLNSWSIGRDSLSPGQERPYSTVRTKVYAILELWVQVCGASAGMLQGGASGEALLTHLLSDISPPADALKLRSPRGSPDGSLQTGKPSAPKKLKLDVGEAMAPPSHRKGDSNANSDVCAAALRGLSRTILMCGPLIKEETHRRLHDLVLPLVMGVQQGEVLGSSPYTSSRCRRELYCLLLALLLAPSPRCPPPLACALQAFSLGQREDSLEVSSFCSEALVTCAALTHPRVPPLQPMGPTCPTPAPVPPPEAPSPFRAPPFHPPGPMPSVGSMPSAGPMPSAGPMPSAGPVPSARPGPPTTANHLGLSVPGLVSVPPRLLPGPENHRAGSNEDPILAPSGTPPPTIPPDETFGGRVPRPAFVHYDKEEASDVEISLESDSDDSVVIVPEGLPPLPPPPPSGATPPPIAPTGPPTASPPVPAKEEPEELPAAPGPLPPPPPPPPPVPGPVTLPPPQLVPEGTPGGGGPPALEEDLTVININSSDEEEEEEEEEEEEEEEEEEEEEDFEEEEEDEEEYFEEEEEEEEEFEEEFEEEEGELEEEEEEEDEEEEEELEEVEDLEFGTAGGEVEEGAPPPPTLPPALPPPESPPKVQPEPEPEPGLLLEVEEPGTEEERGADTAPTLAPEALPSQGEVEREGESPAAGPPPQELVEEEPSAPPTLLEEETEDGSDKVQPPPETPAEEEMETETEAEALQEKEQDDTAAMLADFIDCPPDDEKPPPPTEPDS
Chain of UniProt Q13131 (Q13131 whole entry, looked up): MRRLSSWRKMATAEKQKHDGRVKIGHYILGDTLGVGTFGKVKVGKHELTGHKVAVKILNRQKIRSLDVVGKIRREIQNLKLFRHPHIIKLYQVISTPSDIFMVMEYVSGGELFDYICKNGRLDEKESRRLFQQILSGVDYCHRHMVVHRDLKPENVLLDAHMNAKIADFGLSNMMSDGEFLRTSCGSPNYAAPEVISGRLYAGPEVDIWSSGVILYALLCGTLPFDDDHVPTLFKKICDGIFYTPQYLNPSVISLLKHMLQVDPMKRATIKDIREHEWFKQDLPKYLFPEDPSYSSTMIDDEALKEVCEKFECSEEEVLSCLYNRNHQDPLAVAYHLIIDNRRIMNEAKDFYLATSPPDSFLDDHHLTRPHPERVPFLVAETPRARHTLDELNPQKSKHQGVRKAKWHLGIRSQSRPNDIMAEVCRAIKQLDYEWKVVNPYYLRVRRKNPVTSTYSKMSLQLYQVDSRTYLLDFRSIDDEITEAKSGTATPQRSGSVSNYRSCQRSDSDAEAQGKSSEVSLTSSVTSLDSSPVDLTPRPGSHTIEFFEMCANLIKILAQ
Chain of UniProt Q9Y5Y5 (Q9Y5Y5 whole entry, looked up): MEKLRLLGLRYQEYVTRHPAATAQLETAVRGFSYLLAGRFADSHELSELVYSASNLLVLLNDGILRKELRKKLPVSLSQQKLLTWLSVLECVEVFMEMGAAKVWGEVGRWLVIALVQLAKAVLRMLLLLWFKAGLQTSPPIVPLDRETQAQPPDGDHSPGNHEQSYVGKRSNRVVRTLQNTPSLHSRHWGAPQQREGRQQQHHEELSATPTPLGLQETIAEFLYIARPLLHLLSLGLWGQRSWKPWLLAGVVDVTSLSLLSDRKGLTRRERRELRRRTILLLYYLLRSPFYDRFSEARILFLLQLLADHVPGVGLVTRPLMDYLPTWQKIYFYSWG

Target | log2 fold change [1] | log2 fold change [2] | log2 fold change [3] | log2 fold change [4] | log2 fold change (Nexturastat A) | log2 fold change (vemurafenib) | log2 fold change [5] | log2 fold change [6] | log2 fold change (givinostat) | log2 fold change (barasertib) | log2 fold change [7] | log2 fold change (volasertib) | log2 fold change [8] | log2 fold change (epoxomicin) | log2 fold change [9] | log2 fold change [10] | log2 fold change [11] | log2 fold change (rosiglitazone) | log2 fold change [12] | log2 fold change [13]
PTGFRN (UniProt Q9P2B2) | -0.044 | -0.025 | 0.006 | -0.012 | -0.021 | 0.013 | -0.045 | -0.03 | 0.007 | -0.043 | 0.032 | 0.008 | 0 | 0.014 | 0.022 | -0.049 | -0.01 | 0.025 | -0.104 | 0.181
PECAM1 (UniProt P16284) | -0.092 | -0.019 | -0.013 | -0.113 | 0.068 | -0.049 | 0.004 | -0.015 | 0.01 | 0.028 | 0.116 | 0.061 | -0.019 | -0.027 | 0.022 | -0.106 | 0.027 | 0.014 | -0.067 | 0.168
PELP1 (UniProt Q8IZL8) | -0.048 | 0.044 | 0.034 | -0.02 | 0.15 | -0.01 | -0.038 | -0.006 | 0.039 | -0.085 | 0.056 | 0.017 | -0.002 | -0.004 | -0.01 | 0.047 | -0.009 | 0.017 | 0.006 | 0.021
POMP (UniProt Q9Y244) | 0.024 | 0.075 | -0.069 | 0.076 | 0.145 | -0.023 | -0.023 | 0.016 | -0.045 | 0.054 | 0.097 | -0.049 | 0.008 | 0.581 (active) | -0.005 | 0.021 | -0.018 | -0.059 | -0.02 | -0.004
PEX16 isoform 2 (UniProt Q9Y5Y5) | 0.017 | 0.038 | 0.083 | 0.146 | -0.033 | 0.071 | 0.089 | -0.07 | 0.006 | -0.007 | -0.065 | -0.138 | -0.013 | -0.024 | -0.041 | 0.033 | 0.013 | 0.062 | -0.127 | -0.124
PPOX (UniProt P50336) | 0.402 | -0.014 | 0.043 | 0.099 | -0.232 | 0.065 | 0.046 | 0.184 | -0.063 | 0 | -0.134 | -0.023 | -0.017 | -0.002 | 0.109 | -0.052 | 0.008 | 0.127 | -0.164 | -0.583 (active)
PSMD7 (UniProt P51665) | -0.011 | -0.005 | -0.047 | -0.038 | 0.145 | -0.073 | -0.029 | 0.045 | -0.03 | -0.05 | 0.027 | 0.205 | 0 | -0.236 | 0.01 | 0.027 | -0.019 | -0.047 | 0.083 | 0.06
PRKAA1 isoform 2 (UniProt Q13131) | -0.029 | 0.001 | -0.001 | 0.02 | -0.042 | 0.025 | 0.008 | 0.021 | -0.014 | 0.016 | -0.035 | -0.154 | 0.04 | 0.017 | -0.026 | -0.052 | -0.007 | 0.016 | 0.001 | -0.254 (active)
